Assay results from PubChem BioAssay.
Values joined by “and” are separate entries in the source; they are usually repeats but may differ in a detail not shown here. Equal values may be shown once. A structure can be active in one record and inactive in another. Active and inactive are the calls of the source.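 Rule for the calls, unless noted: active = inhibition at or above 50% relative to wild type and mutant plate controls; inactive = inhibition below 50%.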

Legend:
[1] = inhibitors of mutant huntingtin aggregation, primary screen, imaging, exon1htt(103Q)mCFP cells, high-content imaging (AID 483;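 active = visual image review flags a hit and inhibition of aggregation exceeds 20%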;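 note: compound exposure lasted 3 days before fixation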;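 for nuclei count: percent of the per-plate median nuclei count of sample wells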); conditions: exon1htt(103Q)mCFP cell line, aggregate imaging, at 2 µM; inhibition of aggregation: stronger effect = higher value; nuclei count: measured here: cell count, toxicity
[2] = inhibitors of E-selectin induction by TNFa, primary screen, imaging, HUVEC, immunofluorescence, MLSMR starter and 10KST1 sets (AID 487;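 active = visually confirmed hit in the image check and inhibition above 20%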;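 for inhibition: signal is fraction of cell area covered by stained E-selectin grains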;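 for nuclei count: 100% = median nuclei count of all wells on the same plate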); conditions: HUVEC TNFalpha-induced E-selectin immunofluorescence imaging, at 2 µM; inhibition: stronger effect = higher value; nuclei count: measured here: cell number, toxicity
[3] = DUSP6 inhibitors restoring Erk phosphorylation by chemical complementation, primary imaging in DUSP6-transfected HeLa (AID 609;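 active = compounds giving at least 50% inhibition in the cell-based MKP-3 phosphatase rescue imaging test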;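 for inhibition: phospho-Erk level distribution per well compared with pooled transfected vehicle control wells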); conditions: HeLa MKP-3 transfected, phospho-Erk imaging KS statistic, at 10 µM, cells stimulated with TPA for 15 min
[4] = molecular target: Dual specificity protein phosphatase 6 (Homo sapiens) (UniProt Q16828); test: as above; conditions: HeLa MKP-3 transfected, phospho-Erk imaging KS statistic; at 10 µM; stronger effect = higher value; cells stimulated with TPA for 15 min
[5] = molecular target: Voltage-gated potassium channel subunit beta-2 (Rattus norvegicus) (UniProt P62483); test: KvBeta enzyme negative modulators, primary screen, biochemical, NADPH fluorescence (AID 622;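 active = fluorescence slope higher than the sample average by over 3 SD, cut at about -0.22 in these data, passing the limit was not always enough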;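 note: slope of raw intensity against log time taken from 70 to 1610 s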); conditions: recombinant KvBeta, 4-cyanobenzaldehyde reduction, at 10 µM, stronger effect = higher value
[6] = molecular target: Voltage-gated potassium channel subunit beta-2 (Rattus norvegicus) (UniProt P62483); test: KvBeta positive modulators, primary screen, biochemical, NADPH fluorescence (AID 623;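 active = NADPH fluorescence slope more negative than the mean of all samples by about 3 SD, 99.7% confidence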;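 note: fluorescence intensity change per second fitted from 20 to 320 s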); conditions: Recombinant KvBeta, NADPH fluorescence decrease slope, 10 min; at 10 µM; stronger effect = lower value
[7] = molecular target: Alpha-2C adrenergic receptor (Homo sapiens) (UniProt P18825); test: modulators of alpha2C/GIRK thallium flux, primary screen, cell-based, HEK293 alpha2C/GIRK1/2 (AID 624;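 active = fluorescence slope after compound addition differing from the mean of all screened samples at 99.7% confidence, in either direction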;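 note: slope of fluorescence ratio to pre-addition baseline per second over 15 to 24 s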); conditions: thallium flux BTC fluorescence, at 10 µM, actives lie on both sides
[8] = inhibitors of larval lipid processing in zebrafish, primary screen, whole organism, PED6 fluorescence, gall bladder and intestine (AID 686;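 active = a full or partial loss of lipid-probe fluorescence in the fish gall bladder, intestine or both, judged by eye; inactive = no fluorescence loss, or compound toxic to the fish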;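 note: larvae 5 to 7 days old with five fish per well; signal comes from phospholipase A2 cleavage of quenched PED6 carried via bile; overnight exposure to compound and PED6 before scoring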); conditions: Zebrafish larvae PED6 lipid processing, fluorescence scoring; screened at 20 µM (by protocol)
[9] = inhibitors of Chlamydomonas gravitaxis, primary screen, whole organism, Chlamydomonas reinhardtii, WT vs cilia-less mutant, absorbance, 96-well (AID 463189); conditions: OD600 absorbance, 2 days, at 10 µM, stronger effect = higher value;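 note: 0% = wild type cc124 cells in DMSO and 100% = ciliumless bld1 mutant cells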
[10] = inhibitors of Sendai virus-induced IRF3 signaling, primary screen, TLR/RLR signaling modifier project, cell-based, Sendai virus stimulus, luciferase, 10K MLSCN set (AID 602276;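 active = inhibition at or above 50% at 10 µM; inactive = inhibition below 50%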;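 note: firefly luciferase from ISG56 promoter only with Renilla not read in this screen; 0% = Sendai virus plus DMSO and 100% = medium plus DMSO without virus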); conditions: HEK293 RL24 IRF3 luciferase reporter, at 10 µM, stronger effect = higher value
[11] = inhibitors of poly I:C-induced TLR3 signaling, primary screen, cell-based, poly I:C stimulus, luciferase, 10K MLSCN set (AID 602277;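 active = inhibition of the reporter signal at or above 50%; inactive = inhibition below 50%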); conditions: HEK293-TLR3 RL24 IRF3 luciferase reporter, at 10 µM, stronger effect = higher value
[12] = molecular target: Muscarinic acetylcholine receptor M4 (Homo sapiens) (UniProt P08173); test: compounds altering M4/GIRK thallium flux, either direction, primary screen, M4 allosteric agonist project, cell-based, HEK293 M4/GIRK, BTC-AM (AID 625;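 active = fluorescence slope after compound addition differing from the mean of all tested samples at 99.7% confidence, mostly higher but some lower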;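 note: thallium influx through GIRK channels coupled to M4 in HEK293 cells with BTC-AM dye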); conditions: at 10 µM, actives lie on both sides
[13] = measured here: cell density z-score
[14] = measured here: nuclear c-Myc green intensity z-score
[15] = measured here: nuclear pErk red intensity z-score, stronger effect = higher value

Chain of Dual specificity protein phosphatase 6 (Homo sapiens) (Q16828 whole entry, looked up): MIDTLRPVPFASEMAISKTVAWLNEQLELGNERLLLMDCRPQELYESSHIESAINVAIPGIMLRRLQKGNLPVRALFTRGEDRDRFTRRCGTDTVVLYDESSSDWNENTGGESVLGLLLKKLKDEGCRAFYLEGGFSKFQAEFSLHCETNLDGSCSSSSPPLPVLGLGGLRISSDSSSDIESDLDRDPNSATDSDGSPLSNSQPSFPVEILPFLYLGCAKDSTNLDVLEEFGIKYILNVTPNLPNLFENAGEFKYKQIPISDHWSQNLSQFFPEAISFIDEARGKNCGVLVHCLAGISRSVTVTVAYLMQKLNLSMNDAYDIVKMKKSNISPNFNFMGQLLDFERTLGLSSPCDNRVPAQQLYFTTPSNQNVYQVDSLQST
Chain of Voltage-gated potassium channel subunit beta-2 (Rattus norvegicus) (P62483 whole entry, looked up): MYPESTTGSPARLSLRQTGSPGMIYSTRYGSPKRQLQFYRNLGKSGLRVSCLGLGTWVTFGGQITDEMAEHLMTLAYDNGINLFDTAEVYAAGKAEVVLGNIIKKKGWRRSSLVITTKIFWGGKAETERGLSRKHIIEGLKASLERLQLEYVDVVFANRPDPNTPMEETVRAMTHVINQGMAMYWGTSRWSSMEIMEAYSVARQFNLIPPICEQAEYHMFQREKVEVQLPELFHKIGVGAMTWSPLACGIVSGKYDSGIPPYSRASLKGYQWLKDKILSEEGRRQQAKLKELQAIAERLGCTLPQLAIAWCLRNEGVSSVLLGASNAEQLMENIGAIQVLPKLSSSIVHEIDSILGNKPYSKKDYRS
Chain of Alpha-2C adrenergic receptor (Homo sapiens) (P18825 whole entry, looked up): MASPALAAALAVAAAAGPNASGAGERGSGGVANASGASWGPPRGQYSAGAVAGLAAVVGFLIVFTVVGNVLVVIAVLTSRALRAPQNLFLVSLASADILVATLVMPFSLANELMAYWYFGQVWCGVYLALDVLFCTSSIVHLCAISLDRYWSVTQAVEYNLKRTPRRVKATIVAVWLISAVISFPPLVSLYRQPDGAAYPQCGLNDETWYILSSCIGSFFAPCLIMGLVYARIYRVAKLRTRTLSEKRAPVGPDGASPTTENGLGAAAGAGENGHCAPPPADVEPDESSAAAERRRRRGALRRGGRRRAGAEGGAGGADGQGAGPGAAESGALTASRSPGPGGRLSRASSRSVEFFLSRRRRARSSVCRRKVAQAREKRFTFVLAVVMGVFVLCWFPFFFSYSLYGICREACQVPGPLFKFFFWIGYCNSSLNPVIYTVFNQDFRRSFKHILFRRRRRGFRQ
Chain of Muscarinic acetylcholine receptor M4 (Homo sapiens) (P08173 whole entry, looked up): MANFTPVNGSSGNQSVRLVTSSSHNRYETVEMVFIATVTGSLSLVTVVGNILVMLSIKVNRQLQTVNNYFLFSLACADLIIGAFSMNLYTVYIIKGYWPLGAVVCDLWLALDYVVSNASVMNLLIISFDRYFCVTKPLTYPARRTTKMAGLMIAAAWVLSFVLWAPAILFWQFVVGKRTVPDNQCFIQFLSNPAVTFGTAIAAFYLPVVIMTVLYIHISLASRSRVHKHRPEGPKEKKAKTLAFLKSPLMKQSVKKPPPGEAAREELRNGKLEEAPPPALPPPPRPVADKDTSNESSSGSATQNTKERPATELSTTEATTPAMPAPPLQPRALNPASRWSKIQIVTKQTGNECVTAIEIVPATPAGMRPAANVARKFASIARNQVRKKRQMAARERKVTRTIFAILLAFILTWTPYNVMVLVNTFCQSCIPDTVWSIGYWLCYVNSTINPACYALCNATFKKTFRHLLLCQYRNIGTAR

Compound | inhibition of aggregation [1] | nuclei count [1] | inhibition [2] | nuclei count [2] | z-score [3, 13] | z-score [3, 14] | z-score [3, 15] | inhibition [4] | fluorescence slope [5] | NADPH fluorescence slope [6] | slope [7] | outcome [8] | inhibition [9] | inhibition [10] | inhibition [11] | fluorescence slope [12]
Cc1ncc([N+](=O)[O-])n1CCO | 7.7% (inactive) | 76.5% | -67% (inactive) | 110% | 0.289 | -1.84 | 1.07 | -5.24% (inactive) | -0.491 (inactive) | -8.5e-05 (inactive) | 0.00488 (inactive) | inactive | 1.99% (inactive) | 8% (inactive) | 25.4% (inactive) | –
C[C@H]1C[C@H]2[C@@H]3CCC4=CC(=O)C=C[C@]4(C)[C@@]3(Cl)[C@@H](O)C[C@]2(C)[C@@]1(O)C(=O)CO | -11.8% (inactive) | 69.5% | -5.2% (inactive) | 113% | 0.584 | -0.957 | -0.321 | -4.44% (inactive) | -0.496 (inactive) | -7.9e-05 (inactive) | 0.00488 (inactive) | inactive | -5.54% (inactive) | 8.02% (inactive) | 22.6% (inactive) | –
NS(=O)(=O)c1cc2c(cc1Cl)NCNS2(=O)=O | -4.8% (inactive) | 107% | -46.3% (inactive) | 102% | -0.71 | -0.153 | -1.04 | -0.493% (inactive) | -0.428 (inactive) | 1.8e-05 (inactive) | 0.00467 (inactive) | inactive | 0.566% (inactive) and -18.6% (inactive) | 15.2% (inactive) | 40.7% (inactive) | –
CC(COc1ccccc1)N(CCCl)Cc1ccccc1 (stereo not given) | 3.6% (inactive) | 91.3% | -41.5% (inactive) | 106% | 0.673 | 0.156 | -1.5 | 3.59% (inactive) | -0.458 (inactive) | -8e-05 (inactive) | 0.00427 (inactive) | inactive | -4.83% (inactive) and 76.9% (active) | 4.33% (inactive) | 22.7% (inactive) | –
CN(C)CCOC(C)(c1ccccc1)c1ccccn1 (stereo not given) | 21.5% (inactive) | 111% | -17.5% (inactive) | 132% | -0.381 | 0.211 | -0.829 | 33% (inactive) | -0.52 (inactive) | 2.3e-06 (inactive) | 0.00491 (inactive) | inactive | -2.11% (inactive) and -8.4% (inactive) | 2.29% (inactive) | 19.2% (inactive) | –
COC(=O)c1ccc(N2C(=O)CC(N3CCN(C(=O)c4ccco4)CC3)C2=O)cc1 (stereo not given) | 0.2% (inactive) | 103% | -195% (inactive) | 104% | 0.106 | -0.422 | -0.968 | 8.31% (inactive) | -0.527 (inactive) | -5.8e-05 (inactive) | – | inactive | 1.38% (inactive) | 6.43% (inactive) | 18.5% (inactive) | 0.00534 (inactive)
CC(=O)OCC1=C(C(=O)O)N2C(=O)[C@@H](NC(=O)Cc3cccs3)[C@H]2SC1 | -14.4% (inactive) | 85.4% | -35% (inactive) | 116% | -0.65 | -0.0505 | -0.555 | 17.3% (inactive) | -0.429 (inactive) | -5.9e-05 (inactive) | 0.00483 (inactive) | inactive | 7.69% (inactive) and 18.3% (inactive) | 10.9% (inactive) | 35.2% (inactive) | –
Nc1ccc(C(=O)O)c(O)c1 | 3.1% (inactive) and 6.7% (inactive) | 99.9% and 81.7% | -66.9% (inactive) and -44% (inactive) | 121% and 120% | 0.96 and 0.975 | -0.574 and 0.166 | 0.314 and -1.51 | 3.59% (inactive) and 13.3% (inactive) | -0.483 (inactive) and -0.504 (inactive) | -1.6e-05 (inactive) and -1e-05 (inactive) | 0.00463 (inactive) and 0.00637 (inactive) | inactive | -10.5% (inactive) and -2.41% (inactive) | 5.21% (inactive) and 16.9% (inactive) | 9.44% (inactive) and 29.7% (inactive) | –
CCc1oc2ccccc2c1C(=O)c1cc(Br)c(O)c(Br)c1 | -4.4% (inactive) | 98% | -113% (inactive) | 132% | 0.0952 | 0.368 | 0.987 | 17.3% (inactive) | -0.429 (inactive) | 3.1e-06 (inactive) | 0.00421 (inactive) | inactive; toxic | 129% (active) | 18.5% (inactive) | 30.1% (inactive) | –
CCOc1ccc2nc(S(N)(=O)=O)sc2c1 | -4.8% (inactive) | 112% | -20.9% (inactive) | 127% | 1.44 | 0.726 | -0.916 | 21.2% (inactive) | -0.485 (inactive) | -5.5e-05 (inactive) | 0.00518 (inactive) | inactive | 31% (inactive) | 3.12% (inactive) | -17% (inactive) | –
Cc1cc(C)nc(NS(=O)(=O)c2ccc(N)cc2)n1 | -9.6% (inactive) | 104% | -28.5% (inactive) | 107% | -0.395 | 0.0726 | -0.14 | -3.03% (inactive) | -0.51 (inactive) | -5.4e-05 (inactive) | 0.00415 (inactive) | inactive | -15% (inactive) | 15.1% (inactive) | 26.9% (inactive) | –
